What all share (assay): PBM; 200 nM protein, PBS
What all share (conditions): dsDNA, one strand shown

The target of assay [1] is HOXB9 (Homo sapiens, UniProt P17482 171-250, T197M).
Assay [2] has as its target HOXC9 (Homo sapiens, UniProt P31274 178-260, K195R).
Assay [3] has as its target HOXC10 (Homo sapiens, UniProt Q9NYD6 254-340).
Assay [4] concerns the target HOXB9 (Homo sapiens, UniProt P17482 171-250).
In assay [5] the target is HOXC9 (Homo sapiens, UniProt P31274 178-260).
Assay [6] concerns the target HOXD13 (Homo sapiens, UniProt P35453 263-343, T313R).
Assay [7] has as its target HOXC9 (Homo sapiens, UniProt P31274 178-260, R193K).
The target of assay [8] is HOXD13 (Homo sapiens, UniProt P35453 263-343).
In assay [9] the target is HOXC10 (Homo sapiens, UniProt Q9NYD6 254-340, K271E).
Assay [10] concerns the target HOXD13 (Homo sapiens, UniProt P35453 263-343, T313A).
Assay [11] addresses HOXB9 (Homo sapiens, UniProt P17482 171-250, R186Q).
For assay [12], the target named is HOXC9 (Homo sapiens, UniProt P31274 178-260, R222W).
In assay [13] the target is HOXA2 (Homo sapiens, UniProt O43364 129-215, R185K).
For assay [14], the target named is ALX1 (Homo sapiens, UniProt Q15699 118-204, L144V).
Assay [15] concerns the target ALX1 (Homo sapiens, UniProt Q15699 118-204, L144R).
For assay [16], the target named is ALX1 (Homo sapiens, UniProt Q15699 118-204).
Assay [17] addresses PRRX1 (Homo sapiens, UniProt P54821 80-166, F113S).
Assay [18] has as its target PRRX1 (Homo sapiens, UniProt P54821 80-166).

HOXB9 (Homo sapiens, UniProt P17482 171-250), sequence (P17482 171-250): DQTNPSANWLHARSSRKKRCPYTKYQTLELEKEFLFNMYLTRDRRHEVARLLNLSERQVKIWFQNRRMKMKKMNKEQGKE
HOXB9 (Homo sapiens, UniProt P17482 171-250, R186Q), sequence (P17482 171-250 R186Q): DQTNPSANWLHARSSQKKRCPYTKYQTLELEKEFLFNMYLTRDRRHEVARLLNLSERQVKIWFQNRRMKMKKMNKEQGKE
HOXC9 (Homo sapiens, UniProt P31274 178-260, R193K), sequence (P31274 178-260 R193K): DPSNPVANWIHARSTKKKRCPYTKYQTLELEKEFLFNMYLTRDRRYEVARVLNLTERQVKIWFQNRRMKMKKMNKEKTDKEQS
HOXC10 (Homo sapiens, UniProt Q9NYD6 254-340, K271E), sequence (Q9NYD6 254-340 K271E): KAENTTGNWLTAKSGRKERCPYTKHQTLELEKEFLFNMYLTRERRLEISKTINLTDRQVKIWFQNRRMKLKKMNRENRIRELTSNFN
HOXC9 (Homo sapiens, UniProt P31274 178-260, K195R), sequence (P31274 178-260 K195R): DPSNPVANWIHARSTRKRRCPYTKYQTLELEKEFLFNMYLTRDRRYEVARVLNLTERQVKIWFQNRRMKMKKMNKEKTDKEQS
HOXD13 (Homo sapiens, UniProt P35453 263-343, T313R), sequence (P35453 263-343 T313R): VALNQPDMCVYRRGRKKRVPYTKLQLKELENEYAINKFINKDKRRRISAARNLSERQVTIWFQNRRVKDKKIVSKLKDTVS
HOXC10 (Homo sapiens, UniProt Q9NYD6 254-340), sequence (Q9NYD6 254-340): as the sequence (Q9NYD6 254-340 K271E) above, with E18K counted along it
HOXD13 (Homo sapiens, UniProt P35453 263-343), sequence (P35453 263-343): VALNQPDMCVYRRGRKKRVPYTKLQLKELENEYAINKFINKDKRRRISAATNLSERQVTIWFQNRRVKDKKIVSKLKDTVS
HOXD13 (Homo sapiens, UniProt P35453 263-343, T313A), sequence (P35453 263-343 T313A): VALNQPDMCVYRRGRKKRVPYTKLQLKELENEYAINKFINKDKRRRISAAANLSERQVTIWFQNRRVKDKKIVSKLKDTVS
HOXC9 (Homo sapiens, UniProt P31274 178-260), sequence (P31274 178-260): as the sequence (P31274 178-260 R193K) above, with K16R counted along it
HOXC9 (Homo sapiens, UniProt P31274 178-260, R222W), sequence (P31274 178-260 R222W): as the sequence (P31274 178-260 R193K) above, with K16R, R45W counted along it
HOXB9 (Homo sapiens, UniProt P17482 171-250, T197M), sequence (P17482 171-250 T197M): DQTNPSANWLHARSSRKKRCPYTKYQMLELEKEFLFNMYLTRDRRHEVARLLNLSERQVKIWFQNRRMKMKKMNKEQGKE
PRRX1 (Homo sapiens, UniProt P54821 80-166), sequence (P54821 80-166): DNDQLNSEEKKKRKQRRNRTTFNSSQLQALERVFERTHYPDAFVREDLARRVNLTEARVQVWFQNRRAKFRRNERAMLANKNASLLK
HOXA2, sequence (O43364 129-215 R185K): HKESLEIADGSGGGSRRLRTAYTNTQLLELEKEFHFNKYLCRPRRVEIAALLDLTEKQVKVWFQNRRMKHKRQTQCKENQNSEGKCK
ALX1 (Homo sapiens, UniProt Q15699 118-204, L144V), sequence (Q15699 118-204 L144V): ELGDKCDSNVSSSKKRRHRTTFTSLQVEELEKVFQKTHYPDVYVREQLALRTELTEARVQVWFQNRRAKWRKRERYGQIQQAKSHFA
ALX1 (Homo sapiens, UniProt Q15699 118-204, L144R), sequence (Q15699 118-204 L144R): as the sequence (Q15699 118-204 L144V) above, with V27R counted along it
PRRX1 (Homo sapiens, UniProt P54821 80-166, F113S), sequence (P54821 80-166 F113S): as the sequence (P54821 80-166) above, with F34S counted along it
ALX1 (Homo sapiens, UniProt Q15699 118-204), sequence (Q15699 118-204): as the sequence (Q15699 118-204 L144V) above, with V27L counted along it

Regarding ACTATAAA, the binding signal in assay [1] was 9.75 upbm affinity estimate (log intensity, higher = more binding, comparable within an allelic series); in [2], 12.4 upbm affinity estimate (log intensity, higher = more binding, comparable within an allelic series); in assay [3], 12.1 upbm affinity estimate (log intensity, higher = more binding, comparable within an allelic series); in [4], 11.7 upbm affinity estimate (log intensity, higher = more binding, comparable within an allelic series); in assay [5], 12.6 upbm affinity estimate (log intensity, higher = more binding, comparable within an allelic series); in assay [6], 10.9 upbm affinity estimate (log intensity, higher = more binding, comparable within an allelic series). In addition, the binding signal in assay [7] is 12.5 upbm affinity estimate (log intensity, higher = more binding, comparable within an allelic series); in [8], 12 upbm affinity estimate (log intensity, higher = more binding, comparable within an allelic series); in [9] it was 11.4 upbm affinity estimate (log intensity, higher = more binding, comparable within an allelic series); in assay [10] it was 11.8 upbm affinity estimate (log intensity, higher = more binding, comparable within an allelic series); in assay [11], 11.4 upbm affinity estimate (log intensity, higher = more binding, comparable within an allelic series); in [12], 11 upbm affinity estimate (log intensity, higher = more binding, comparable within an allelic series).

Consider CTATAAAA, for which the binding signal in assay [1] was 9.77 upbm affinity estimate (log intensity, higher = more binding, comparable within an allelic series); in [2], 12.8 upbm affinity estimate (log intensity, higher = more binding, comparable within an allelic series); in assay [3] it was 12.4 upbm affinity estimate (log intensity, higher = more binding, comparable within an allelic series); in assay [4], 12.2 upbm affinity estimate (log intensity, higher = more binding, comparable within an allelic series); in [5], 12.9 upbm affinity estimate (log intensity, higher = more binding, comparable within an allelic series); in assay [6], 11.1 upbm affinity estimate (log intensity, higher = more binding, comparable within an allelic series). For the same sequence, the binding signal is 12.8 upbm affinity estimate (log intensity, higher = more binding, comparable within an allelic series) in assay [7]; 12.4 upbm affinity estimate (log intensity, higher = more binding, comparable within an allelic series) in [8]; 11.7 upbm affinity estimate (log intensity, higher = more binding, comparable within an allelic series) in assay [9]; 12.2 upbm affinity estimate (log intensity, higher = more binding, comparable within an allelic series) in assay [10]; 11.9 upbm affinity estimate (log intensity, higher = more binding, comparable within an allelic series) in assay [11]; 11.4 upbm affinity estimate (log intensity, higher = more binding, comparable within an allelic series) in assay [12].

Take GCCATAAA: the binding signal in [1] is 9.72 upbm affinity estimate (log intensity, higher = more binding, comparable within an allelic series); in assay [2], 12.7 upbm affinity estimate (log intensity, higher = more binding, comparable within an allelic series); in assay [3], 12.4 upbm affinity estimate (log intensity, higher = more binding, comparable within an allelic series); in [4], 12.2 upbm affinity estimate (log intensity, higher = more binding, comparable within an allelic series); in assay [5], 12.9 upbm affinity estimate (log intensity, higher = more binding, comparable within an allelic series); in [6], 10.7 upbm affinity estimate (log intensity, higher = more binding, comparable within an allelic series). Also, the binding signal was 12.9 upbm affinity estimate (log intensity, higher = more binding, comparable within an allelic series) in assay [7]; 11.9 upbm affinity estimate (log intensity, higher = more binding, comparable within an allelic series) in assay [8]; 11.8 upbm affinity estimate (log intensity, higher = more binding, comparable within an allelic series) in assay [9]; 11.7 upbm affinity estimate (log intensity, higher = more binding, comparable within an allelic series) in [10]; 11.9 upbm affinity estimate (log intensity, higher = more binding, comparable within an allelic series) in assay [11]; 10.9 upbm affinity estimate (log intensity, higher = more binding, comparable within an allelic series) in [12].

With AATTTTAT, the binding signal in assay [1] is 9.84 upbm affinity estimate (log intensity, higher = more binding, comparable within an allelic series); in assay [2] it was 12.6 upbm affinity estimate (log intensity, higher = more binding, comparable within an allelic series); in assay [3], 12.3 upbm affinity estimate (log intensity, higher = more binding, comparable within an allelic series); in [4], 11.9 upbm affinity estimate (log intensity, higher = more binding, comparable within an allelic series); in assay [5], 12.7 upbm affinity estimate (log intensity, higher = more binding, comparable within an allelic series); in [6] it was 10.7 upbm affinity estimate (log intensity, higher = more binding, comparable within an allelic series). For the same sequence, the binding signal was 12.6 upbm affinity estimate (log intensity, higher = more binding, comparable within an allelic series) in assay [7]; 11.7 upbm affinity estimate (log intensity, higher = more binding, comparable within an allelic series) in assay [9]; 11.6 upbm affinity estimate (log intensity, higher = more binding, comparable within an allelic series) in assay [11]; 11.2 upbm affinity estimate (log intensity, higher = more binding, comparable within an allelic series) in assay [12].

For ATCGTTAA, the binding signal in [1] was 9.99 upbm affinity estimate (log intensity, higher = more binding, comparable within an allelic series); in assay [2] it was 12.5 upbm affinity estimate (log intensity, higher = more binding, comparable within an allelic series); in assay [3], 12.4 upbm affinity estimate (log intensity, higher = more binding, comparable within an allelic series); in assay [5] it was 12.6 upbm affinity estimate (log intensity, higher = more binding, comparable within an allelic series); in [7], 12.5 upbm affinity estimate (log intensity, higher = more binding, comparable within an allelic series); in assay [13], 13.1 upbm affinity estimate (log intensity, higher = more binding, comparable within an allelic series). For the same sequence, the binding signal in assay [9] is 12.1 upbm affinity estimate (log intensity, higher = more binding, comparable within an allelic series); in [12] it was 10.7 upbm affinity estimate (log intensity, higher = more binding, comparable within an allelic series).

Consider CTATTAAA, for which the binding signal in assay [1] is 9.97 upbm affinity estimate (log intensity, higher = more binding, comparable within an allelic series); in [2], 12.6 upbm affinity estimate (log intensity, higher = more binding, comparable within an allelic series); in assay [4] it was 11.9 upbm affinity estimate (log intensity, higher = more binding, comparable within an allelic series); in assay [5], 12.8 upbm affinity estimate (log intensity, higher = more binding, comparable within an allelic series); in [14] it was 9.79 upbm affinity estimate (log intensity, higher = more binding, comparable within an allelic series); in assay [6] it was 11 upbm affinity estimate (log intensity, higher = more binding, comparable within an allelic series). Moreover, the binding signal is 12.7 upbm affinity estimate (log intensity, higher = more binding, comparable within an allelic series) in [7]; 9.81 upbm affinity estimate (log intensity, higher = more binding, comparable within an allelic series) in [15]; 12 upbm affinity estimate (log intensity, higher = more binding, comparable within an allelic series) in assay [8]; 11.8 upbm affinity estimate (log intensity, higher = more binding, comparable within an allelic series) in assay [9]; 11.9 upbm affinity estimate (log intensity, higher = more binding, comparable within an allelic series) in assay [10]; 11.6 upbm affinity estimate (log intensity, higher = more binding, comparable within an allelic series) in assay [11]. The binding signal was 11.1 upbm affinity estimate (log intensity, higher = more binding, comparable within an allelic series) in [12] and 10.3 upbm affinity estimate (log intensity, higher = more binding, comparable within an allelic series) in [16].

Take ATCGTAAA: the binding signal in assay [1] is 9.78 upbm affinity estimate (log intensity, higher = more binding, comparable within an allelic series); in [2], 12.6 upbm affinity estimate (log intensity, higher = more binding, comparable within an allelic series); in assay [3], 12.7 upbm affinity estimate (log intensity, higher = more binding, comparable within an allelic series); in assay [4] it was 11.9 upbm affinity estimate (log intensity, higher = more binding, comparable within an allelic series); in assay [5], 12.9 upbm affinity estimate (log intensity, higher = more binding, comparable within an allelic series); in assay [6], 10.9 upbm affinity estimate (log intensity, higher = more binding, comparable within an allelic series). In addition, the binding signal in [7] was 12.6 upbm affinity estimate (log intensity, higher = more binding, comparable within an allelic series); in assay [8], 12.1 upbm affinity estimate (log intensity, higher = more binding, comparable within an allelic series); in [9], 12.1 upbm affinity estimate (log intensity, higher = more binding, comparable within an allelic series); in [10], 11.8 upbm affinity estimate (log intensity, higher = more binding, comparable within an allelic series); in assay [11], 11.4 upbm affinity estimate (log intensity, higher = more binding, comparable within an allelic series); in assay [12] it was 10.8 upbm affinity estimate (log intensity, higher = more binding, comparable within an allelic series).

As to ATTTATGA, the binding signal in assay [1] was 9.81 upbm affinity estimate (log intensity, higher = more binding, comparable within an allelic series); in assay [2], 12.5 upbm affinity estimate (log intensity, higher = more binding, comparable within an allelic series); in assay [3], 12.4 upbm affinity estimate (log intensity, higher = more binding, comparable within an allelic series); in assay [4], 11.8 upbm affinity estimate (log intensity, higher = more binding, comparable within an allelic series); in assay [5] it was 12.7 upbm affinity estimate (log intensity, higher = more binding, comparable within an allelic series); in [6] it was 10.9 upbm affinity estimate (log intensity, higher = more binding, comparable within an allelic series). The binding signal in [7] was 12.6 upbm affinity estimate (log intensity, higher = more binding, comparable within an allelic series); in assay [8], 12 upbm affinity estimate (log intensity, higher = more binding, comparable within an allelic series); in assay [9], 11.7 upbm affinity estimate (log intensity, higher = more binding, comparable within an allelic series); in [10] it was 11.8 upbm affinity estimate (log intensity, higher = more binding, comparable within an allelic series); in assay [11], 11.5 upbm affinity estimate (log intensity, higher = more binding, comparable within an allelic series); in assay [12], 11.1 upbm affinity estimate (log intensity, higher = more binding, comparable within an allelic series).

For the sequence CAGAAGCC, the binding signal was 8.6 upbm affinity estimate (log intensity, higher = more binding, comparable within an allelic series) in assay [1]; 9.41 upbm affinity estimate (log intensity, higher = more binding, comparable within an allelic series) in assay [17]; 8.72 upbm affinity estimate (log intensity, higher = more binding, comparable within an allelic series) in assay [4]; 8.73 upbm affinity estimate (log intensity, higher = more binding, comparable within an allelic series) in assay [11]; 9.47 upbm affinity estimate (log intensity, higher = more binding, comparable within an allelic series) in assay [18].

The values are drawn from publication PMC11006913.
